Assay outcomes as filed in PubChem.
PLK1 PBD block: qHTS for Inhibitors of PLK1-PDB (polo-like kinase 1 - polo-box domain): Primary Screen | Potency, µM, inactives show max response, negative = inhibition, usual class: inhibitors | Plk1 PBD binding of FITC phosphopeptide, fluorescence polarization | AID 720504, 2013 | actives 2.8% (n = 360,000); also: series mostly up to about 57 µM; % is scaled to controls: 0 for no effect and ±100 for the full control effect; nearly all actives have a fitted effect of over 65% in size
G9a block: qHTS Assay for Inhibitors of Histone Lysine Methyltransferase G9a; Potency, µM (top dose mostly 102 µM), for the others: at the highest dose activity, negative = inhibition, actives largely listed as inhibitors; Histone-lysine N-methyltransferase EHMT2 (Homo sapiens), Q96KQ7; G9a H3K9 monomethylation, AlphaScreen, 2 h; AID 504332, 2011; actives 8.8% (n = 350,000); also: % is scaled to controls: 0 for no effect and ±100 for the full control effect; nearly all actives have a fitted effect of over 75% in size
Target sequence (Q96KQ7 913-1193 limits assumed): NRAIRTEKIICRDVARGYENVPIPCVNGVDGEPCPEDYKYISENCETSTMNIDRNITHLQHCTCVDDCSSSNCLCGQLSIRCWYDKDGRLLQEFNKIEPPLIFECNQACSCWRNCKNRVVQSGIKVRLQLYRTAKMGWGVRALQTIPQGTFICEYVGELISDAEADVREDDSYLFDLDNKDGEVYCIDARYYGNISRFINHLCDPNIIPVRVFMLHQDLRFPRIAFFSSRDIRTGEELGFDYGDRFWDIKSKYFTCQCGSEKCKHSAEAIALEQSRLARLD
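G9a (20 nM) was preincubated 15 min with compound, then reacted 2 h at room temperature with 500 nM biotin-H3K9 peptide and 20 µM SAM. Monomethyl-H3K9 detected by AlphaScreen using anti-H3K9me1 antibody.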
JMJD2A Tudor inh: qHTS Assay for Inhibitors of JMJD2A-Tudor Domain | Lysine-specific demethylase 4A (Homo sapiens), O75164 | AlphaScreen JMJD2A-Tudor / H3K4me3 peptide binding | Potency, µM (titrated, usually from 114 µM), without a hit: at the highest dose activity change, negative = inhibition, most hits filed as inhibitors | actives 4.4% (n = 390,000); also: % is scaled to controls: 0 for no effect and ±100 for the full control effect; nearly all actives have a fitted effect of over 50% in size
BAZ2B inh: qHTS Assay for Inhibitors of BAZ2B. Bromodomain adjacent to zinc finger domain protein 2B (Homo sapiens), Q9UIF8. AlphaScreen BAZ2B-H3K14Ac peptide displacement. Potency, µM (highest dose often 114 µM), for the others: at the highest dose activity change, negative = inhibition, most hits filed as inhibitors. actives 4.4% (n = 360,000). AID 504333, 2011; also: % is scaled to controls: 0 for no effect and ±100 for the full control effect; nearly all actives have a fitted effect of over 60% in size
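Multi-concentration screen (max 110 uM) measuring displacement of acetylated histone H3 peptide from BAZ2B by AlphaScreen, using 50 nM protein, 50 nM peptide and 10 ug/mL streptavidin donor plus Ni-chelate acceptor beads.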
HP1b chromo inh: HTS for Inhibitors of HP1-beta Chromodomain Interactions with Methylated Histone Tails | AID 540317, 2011 | Potency, µM (doses to about 114 µM), for the others: top-dose activity change, negative = inhibition, most hits filed as inhibitors | actives 0.56% (n = 390,000) | AlphaScreen HP1-beta / biotin-H3K9me3 peptide binding; also: nearly all actives have a fitted effect of over 70% in size
Target sequence (P83916 whole entry, looked up): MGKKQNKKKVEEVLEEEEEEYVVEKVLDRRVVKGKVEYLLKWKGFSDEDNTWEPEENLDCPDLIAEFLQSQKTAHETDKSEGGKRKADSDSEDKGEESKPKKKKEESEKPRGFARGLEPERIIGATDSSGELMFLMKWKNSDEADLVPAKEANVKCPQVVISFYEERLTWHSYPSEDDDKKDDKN
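HP1-beta protein (50 nM final) preincubated 30 min at room temperature with biotinylated H3(1-18)K9me3 peptide (50 nM) in PBS pH 7.4, 0.01% Tween-20, then compound added for 30 min. AlphaScreen streptavidin donor/nickel chelate acceptor beads (10 ug/mL final), 30 min dark, luminescence read.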
Sfp PPTase inh: qHTS Assay for Inhibitors of Bacillus subtilis Sfp phosphopantetheinyl transferase (PPTase); Biochemical Sfp PPTase activity, qHTS; AID 1490, 2009; Potency, µM, inactives show largest response in the series, negative = inhibition, actives largely listed as inhibitors; 4'-phosphopantetheinyl transferase ffp (Bacillus subtilis), Q9F4F7; actives 3.5% (n = 310,000);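 also: the enzyme is Sfp with the accession as filed and its product quenches rhodamine fluorescence; 0% = enzyme reaction without inhibitor and -100% = no enzyme wells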
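Fluorescence-quenching assay with 15 nM Sfp, 5 uM rhodamine-CoA and 12.5 uM BHQ-2-labelled ybbR peptide in pH 7.6 Hepes/MgCl2 buffer. Enzyme was pre-incubated with compound for 15 min at room temperature. Rate was taken from the 30-min fluorescence change (525/598 nm).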
* marks the source's active call; other numbers are inactive results; ? = inconclusive; nt = not tested or not shown; [ ] = dose if it differs, or a comment. Compounds with a hit are over-represented: about 12% of the library has one in this group of screens. Calls follow the shape of the dose curve; as a rule, active = well fitted curve in the direction sought with a large enough effect; inconclusive = small, poorly fitted or top-dose-only effect, or another doubt; inactive = no such curve, though single readings can be large; an effect the other way counts as inactive or inconclusive. Potency is read from the fitted curve at half-maximal effect.

SMILES | PLK1 PBD block | G9a block | JMJD2A Tudor inh | BAZ2B inh | HP1b chromo inh | Sfp PPTase inh
Cc1ccc(S(=O)(=O)N/N=C2\C(=O)C3(C)CCC2C3(C)C)cc1 (configuration not stated) | -2% | 14µM* | -8% | ? | 52% | 19%
Cc1ccc(OCC(=O)N2CCC(Cc3ccccc3)CC2)c([N+](=O)[O-])n1 | -3% | 10µM* | -25% | -4% | 26% | nt
CCOc1cc(C2C3=C(CCCC3=O)OC3=C2C(=O)CCC3)cc([N+](=O)[O-])c1O | -29% | ? | -26% | ? | -7% | 15%
O=C(COC(=O)c1cc(Cl)ccc1Cl)Nc1ccc2[nH]c(=O)[nH]c2c1 | -4% | 15%[0.501 µM] | -15% | 6% | 1% | nt
O=C1C2C3C=CC(C3)C2C(=O)N1c1ccc2ccccc2c1 (configuration not stated) | -2% | 10% | -6% | -19% | 26% | 4%
COC(=O)c1sc(NC(=S)NC(=O)c2ccccc2C)nc1C | -22% | -9% | -6% | -7% | 12% | 0%
CCc1nc(N2CCN(CC(=O)NCC3CCCO3)CC2)c(C#N)c2c1COC(C)(C)C2 (configuration not stated) | -4% | nt | -1% | 50µM* | 33% | -29%
Cc1ccc2c(N)c(C(=O)N(c3ccccc3)c3ccccc3)sc2n1 | -5% | 14µM* | -5% | -13% | 35% | ?
Cc1cccc(C(=O)NC(=S)NNC(=O)COc2ccc(Cl)cc2)c1 | 27µM* | 3.2µM* | ? | -16% | ? | ?
CCN1CCN(c2cc(C)c3cc(NC(=S)N4CCCC(C)C4)ccc3n2)CC1 (configuration not stated) | -6% | 45µM* | ? | -29% | -22% | 8%
Oc1cccc2c(NC(=S)Nc3ccc(SC(F)F)cc3)cccc12 | -26% | 40µM* | ? | 45µM* | ? | ?
Cc1nc(N2C(=O)C(=O)/C(=C(/O)c3ccccc3)C2c2ccco2)sc1C (configuration not stated) | -22% | ? | ? | 0% | 5% | 14%
N#CC1=C(N)N(c2cccc(Cl)c2)C2=C(C(=O)CCC2)C1c1cc(CN2CCOCC2)cs1 (configuration not stated) | nt | -22%[59 µM] | -10% | -36% | 4% | nt
O=c1[nH]c(SCc2ccccc2)nc2c1sc1ccccc12 | ? | 50µM* | -13%[57.1 µM] | -4% | 56% | 2%
O=C(CCc1ccccc1)NC(c1cccs1)c1cc(Cl)c2cccnc2c1O (configuration not stated) | -8% | ? | -21% | -18% | 31% | 20%
O=C(NCCC(=O)N1CCN(c2ccc(F)cc2)CC1)c1ccco1 | -10% | 50µM* | -28% | 10% | -4% | nt
COc1ccc(OC)c(NC(=O)N2CC3CCCN3c3ccccc32)c1 (configuration not stated) | nt | 18µM* | 40µM* | 20µM* | ? | nt
Cc1ccc(S(=O)(=O)c2cn(C)c3cc(N4CCOCC4)c(F)cc3c2=O)c(C)c1 | nt | 0%[59 µM] | -15% | -2% | 16% | nt
CCOC(=O)C1CCN(c2nc(N)c3c(N)nc(SCC(=O)O)cc3c2C#N)CC1 | 11µM* | 8.9µM* | -15%[11.4 µM] | 40µM* | 18µM* | 6.3µM*
CCOC(=O)Cc1csc(NC(=O)c2ccc(NC(C)=O)cc2)n1 | -13% | ? | 20µM* | -37% | 16% | -9%
CC(=O)c1cccc2c(O)c(C3=Nc4ccccc4C3=O)[nH]c12 | ? | ? | 45µM* | 25µM* | -94% | 40µM*
Cc1ccc(NC(=O)CSc2nnc(N)s2)cc1S(=O)(=O)N1CCOCC1 | -9% | 50µM* | -16% | -7% | 7% | nt
Cc1c(NS(=O)(=O)c2ccccc2)cc(C(C)C)c(O)c1S(=O)(=O)c1ccc(Cl)cc1 | nt | 12%[59 µM] | -19% | -27% | 39% | nt
NCCc1c(C(=O)O)[nH]c2ccc([N+](=O)[O-])cc12 | 21µM* | 6%[12.7 µM] | -10%[11.4 µM] | -12% | -10% | 7%
CC1=NNC(=O)/C1=C\c1cn(-c2ccccc2)nc1-c1cccs1 | 2.7µM* | 10µM* | ? | ? | -13% | 32µM*
SMILES | PLK1 PBD block | G9a block | JMJD2A Tudor inh | BAZ2B inh | HP1b chromo inh | Sfp PPTase inh
O=C1C(Nc2ccccc2)=C(NS(=O)(=O)c2ccccc2)C(=O)c2ccccc21 | -11% | -8%[59 µM] | -5% | -13% | 2% | -2%
CCCCCCCC1=CC2=C(Cl)C(=O)C(C)(OC(C)=O)C(=O)C2=CO1 (configuration not stated) | nt | nt | nt | nt | nt | 0%
N#Cc1ccc(OCC(=O)NC2CCCCCC2)cc1 | -7% | nt | -1% | nt | 11% | nt
CC(=O)c1cccc(Oc2cc(NN3CCCCC3)c([N+](=O)[O-])cc2[N+](=O)[O-])c1 | -3% | 50µM* | ? | ? | -12% | 18%
Nc1cc2nc3ccccc3oc-2cc1=O | -15% | nt | ? | 45µM* | -24% | 22µM*
COCCCNCCOCCOc1ccc(Cl)cc1C(C)(C)C | -2% | 8.9µM* | 20µM* | ? | -34% | -21%
COc1ccc(C(CNC(=O)CCNS(=O)(=O)c2ccccc2)N2CCOCC2)cc1 (configuration not stated) | -7% | nt | nt | nt | nt | nt
CC(C)NCC(O)COC1CCC(C(C)(C)C)CC1 (configuration not stated) | 21µM* | -42% | -7%[11.4 µM] | 10% | 14% | 0%
Nc1cc(S(=O)(=O)Nc2ccccc2Cl)ccc1N1CCOCC1 | 1% | ? | -6% | 4% | 34% | -5%
CC(=O)Nc1ccc(S(=O)(=O)NC(CSc2ccc(C(=O)O)cc2[N+](=O)[O-])C(=O)O)cc1 (configuration not stated) | -17% | 50µM* | -3% | ? | 55% | -21%
COc1ccc(CCNC(=O)CCCn2c(=O)c3ccccc3n(Cc3ccccc3C)c2=O)cc1OC | nt | 3%[59 µM] | -13% | -1% | 13% | nt
COC(=O)C/C=C\[C@@H](C)[C@@H](/C=N\O[C@@H](C)CN1CCCCc2nc(C)c(C)cc21)NS(=O)(=O)c1ccc(C)cc1 | nt | nt | nt | nt | nt | 4%
CCC(C)n1c(=N)c(S(=O)(=O)c2ccc(C)cc2)cc2c(=O)n3cc(C)ccc3nc21 (configuration not stated) | nt | 2%[59 µM] | -8% | 4% | 41% | nt
Cc1ccc(C(=O)/C=C/NNC(=O)c2ccccc2O)cc1 | -9% | 10%[59 µM] | ? | 50µM* | 18% | 13%
Cn1nccc1C(=O)N1CCN(C23CC4CC(CC(C4)C2)C3)CC1 | -10% | nt | -14% | 0% | 44% | 12%
CCCCc1nc2ccccc2[nH]1 | -11% | 8% | -9% | 5% | 7% | 12%
